From PubChem BioAssay (NCI) come the findings set out here.

Among the test systems are SK-MEL-2 melanoma; SN12C renal; UO-31 renal; TK-10 renal; ACHN renal; CAKI-1 renal; A498 renal; CCRF-CEM leukemia; MOLT-4 leukemia; SR leukemia; RPMI-8226 leukemia; OVCAR-8 ovarian; OVCAR-5 ovarian; OVCAR-4 ovarian; SK-OV-3 ovarian; IGROV1 ovarian; OVCAR-3 ovarian; HS 578T breast; NCI/ADR-RES ovarian.
Test in all cases: NCI-60 one-dose screen, 48 h (100 = growth as untreated, 0 = no growth, -100 = all killed)
Holding throughout (conditions): 10 µM unless noted

Compounds without any hit were thinned out: in the full panel of roughly 83,000, 20% have a hit.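 Method: cells in 96-well plates; compound added at one concentration; 48 h incubation; percent growth measured; values under 10 scored active.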 A number with no mark means an inactive call. The source made the active and inactive calls.

In the case of `O=c1c(/C=C/c2c(O)ccc3ccccc23)nnc2sc(-c3cccc([N+](=O)[O-])c3)nn12`, the growth with SK-MEL-2 melanoma is 79.2%; in the test with SN12C renal, 45.9%; with UO-31 renal it was 20.1%; in the test with TK-10 renal, 83.1%; in the test with ACHN renal, 31.7%; in the test on CAKI-1 renal it was 24.9%. Further, the growth is 50.5% in the test on A498 renal; 18.6% in the test with CCRF-CEM leukemia; 25.9% in the test on MOLT-4 leukemia; 28.3% in the test with SR leukemia; 57.3% in the test on RPMI-8226 leukemia; 22.4% with OVCAR-8 ovarian. Besides, the growth is 82.1% in the test with OVCAR-5 ovarian; 25.5% in the test on OVCAR-4 ovarian; 46% with SK-OV-3 ovarian; 43.1% in the test on IGROV1 ovarian; 15.2% in the test on OVCAR-3 ovarian; 68.3% with HS 578T breast. Further, the growth in the test on NCI/ADR-RES ovarian was 29.4%.
Turning to `Nc1ncnc2c1N=C(c1ccc([N+](=O)[O-])cc1)CC(c1ccc3c(c1)OCO3)N2` (centres undefined), the growth in the test with SK-MEL-2 melanoma is 59.6%; in the test with SN12C renal, 102%; in the test on UO-31 renal, 55.7%; in the test on TK-10 renal, 107%; with ACHN renal, 88.3%; with CAKI-1 renal it was 89.6%. The growth in the test on A498 renal was 87.4%; with CCRF-CEM leukemia, 65%; in the test on MOLT-4 leukemia it was 84.1%; in the test on SR leukemia it was 85.3%; with RPMI-8226 leukemia it was 71.1%; in the test on OVCAR-8 ovarian it was 89.6%. Also, the growth in the test with OVCAR-5 ovarian was 91.7%; in the test on OVCAR-4 ovarian, 95.5%; in the test on SK-OV-3 ovarian, 91.1%; in the test with IGROV1 ovarian, 51.1%; with OVCAR-3 ovarian, 90.6%; in the test on NCI/ADR-RES ovarian, 77.6%.
In the case of `COc1cc2cc(Oc3ccc(NC(=O)Nc4ccc(F)c(C(F)(F)F)c4)cc3)c(C)nc2cc1OCCN1CCCCC1`, the growth with SK-MEL-2 melanoma is 102%; in the test on SN12C renal, 91.7%; with UO-31 renal it was 75.3%; in the test with ACHN renal it was 84.1%; with CAKI-1 renal, -85% (active); in the test on A498 renal it was 84.7%. Further, the growth in the test on CCRF-CEM leukemia was 2.51% (active); in the test with MOLT-4 leukemia, -14.5% (active); in the test with SR leukemia, -46.1% (active); in the test with RPMI-8226 leukemia, -25.8% (active); with OVCAR-8 ovarian, -55.5% (active); in the test with OVCAR-5 ovarian, 127%. In addition, the growth with OVCAR-4 ovarian is 0.714% (active); in the test on IGROV1 ovarian, 34.7%; with OVCAR-3 ovarian it was -92.5% (active); in the test with HS 578T breast, 102%; in the test with NCI/ADR-RES ovarian, 74.7%.
Take `CC1=C(C(=O)OCc2ccccc2)C(c2ccc3c(c2)OCO3)n2c(nc3ccccc32)N1` (centres undefined): the growth with SK-MEL-2 melanoma is 47.8%; with SN12C renal, 47.6%; with UO-31 renal it was 51.1%; with TK-10 renal, 65.6%; in the test with ACHN renal, 38.4%; in the test on CAKI-1 renal, 34.3%. For the same compound, the growth in the test on A498 renal is -10.2% (active); in the test on CCRF-CEM leukemia it was 24.9%; with MOLT-4 leukemia, 37.1%; in the test with SR leukemia, 9.81% (active); in the test on RPMI-8226 leukemia it was 39.8%; in the test on OVCAR-8 ovarian, 46.7%. Further, the growth is 64.4% in the test on OVCAR-5 ovarian; 73.8% in the test on OVCAR-4 ovarian; 41.7% in the test on SK-OV-3 ovarian; 41.4% in the test with IGROV1 ovarian; 12.1% with OVCAR-3 ovarian; 0.752% (active) in the test on HS 578T breast. For the same compound, in the test with NCI/ADR-RES ovarian, the growth is 23.2%.
In the case of `COc1cc2c(c(OC)c1OC)C(=O)CC(c1cccc(C(=O)Nc3ccc(Br)cc3)c1)O2` (centres undefined), the growth is 60.3% in the test on SK-MEL-2 melanoma; 51.1% with SN12C renal; 40.3% with UO-31 renal; 75.2% in the test on TK-10 renal; 63.9% with ACHN renal; 62% in the test on CAKI-1 renal. Moreover, the growth with A498 renal was 40.3%; in the test on CCRF-CEM leukemia, 9.34% (active); in the test with MOLT-4 leukemia, -0.848% (active); with SR leukemia, 22.2%; in the test on RPMI-8226 leukemia it was 14.6%; in the test on OVCAR-8 ovarian, 47.1%. For the same compound, the growth in the test with OVCAR-5 ovarian is 89.4%; in the test on OVCAR-4 ovarian it was 45.6%; with SK-OV-3 ovarian, 76.2%; with IGROV1 ovarian, 67.4%; in the test with OVCAR-3 ovarian it was 65%; in the test on HS 578T breast, 91.4%. Also, the growth in the test on NCI/ADR-RES ovarian is 36.1%.
Regarding `COc1ccc(-c2cn(Cc3ccc4c(Br)cc(Br)c(O)c4n3)nn2)cc1`, the growth in the test with SK-MEL-2 melanoma was 101%; with SN12C renal, 100%; in the test with UO-31 renal, -92.3% (active); in the test on TK-10 renal, 91.3%; in the test with ACHN renal, -68.7% (active); in the test with CAKI-1 renal it was 61.6%. The growth in the test with A498 renal is 99.6%; with CCRF-CEM leukemia it was 73.9%; in the test with MOLT-4 leukemia it was 87%; in the test with SR leukemia, -23.1% (active); with RPMI-8226 leukemia it was 67.2%; in the test with OVCAR-8 ovarian, 88.7%. Also, the growth in the test on OVCAR-5 ovarian was 95.6%; in the test with OVCAR-4 ovarian, 96.2%; with SK-OV-3 ovarian, 108%; with IGROV1 ovarian, 56.6%; in the test on OVCAR-3 ovarian, 73.2%; with HS 578T breast, 109%. Besides, the growth with NCI/ADR-RES ovarian is 102%.
`O=C(CSc1nnc(-c2ccc(Cl)c(Cl)c2)n1-c1ccccc1)Nc1ccc(C(=O)/C=C/c2ccc(Cl)cc2)cc1`: the growth is 78.6% in the test on SK-MEL-2 melanoma; 89.4% with SN12C renal; 66.2% with UO-31 renal; 93.3% in the test with TK-10 renal; 98% with ACHN renal; 74.2% in the test with CAKI-1 renal. For the same compound, the growth with A498 renal is 82.5%; in the test with CCRF-CEM leukemia it was 83.7%; with MOLT-4 leukemia it was 80.5%; with SR leukemia, 76.6%; in the test with RPMI-8226 leukemia it was -11.4% (active); in the test on OVCAR-8 ovarian it was 87.9%. Also, the growth in the test with OVCAR-5 ovarian was 96.8%; in the test on OVCAR-4 ovarian, 94.4%; in the test with SK-OV-3 ovarian, 87.9%; with IGROV1 ovarian, 89.2%; with OVCAR-3 ovarian it was 95.5%; in the test with NCI/ADR-RES ovarian, 95.3%.
